Rows were chosen to be rich in hits. Some 12% of all compounds tested hit in one or more screens of this group.
Pf growth 48h: inhibits P. falciparum growth in the first generation, 48 h | P. falciparum luciferase growth in erythrocytes, 48 h | actives 5.9% (n = 310,000) | Potency, µM (series often up to 28.7 µM), for the others: at the top dose activity change, negative = inhibition, hits mostly inhibitors | AID 504832; note: % is set by controls: 0 for no effect and ±100 for the full control effect
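Firefly luciferase activity from engineered P. falciparum reports growth; inhibitors lower the luminescent signal. Cultures contained 2% hematocrit erythrocytes at 0.1% final parasitemia.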
HCV inh: inhibitors of hepatitis C virus infection | Potency, µM (top dose mostly 41.8 µM), without a hit: at the top dose activity change, negative = inhibition, hits mostly inhibitors | actives 3.4% (n = 340,000) | Huh7.5.1 HCVcc-Cre infection, luciferase reporter, 44 h; note: % is set by controls: 0 for no effect and ±100 for the full control effect
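Cells (1,000/well) were plated 4 h before compound, then infected with HCVcc-Cre virus (~0.5 moi). After 44 h further culture, infection was read as luciferase luminescence following a 15 min substrate incubation at room temperature.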
NS1 function inh: inhibitors of influenza NS1 protein function | AID 2326 | actives 0.4% (n = 270,000) | Potency, µM (top dose mostly 46.1 µM), without a hit: at the top dose activity, positive = more growth; calls by dose curve; note: actives are rising curves; nearly all actives have a fitted effect of over 50% in size
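OD600 was taken as the measure of yeast growth restored by compound in an NS1-expressing S. cerevisiae strain. Cells had been washed out of glucose medium and diluted 1:100 into galactose -URA medium, pH 6.0.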
SARS PLP yeast: inhibitors of SARS-CoV papain-like protease in yeast | S. cerevisiae expressing SARS-CoV PLpro, growth rescue | Potency, µM (series often up to 32.9 µM), for inactives: at the highest dose activity, positive = growth rescue, usual class: activators | actives 0.19% (n = 330,000); calls by dose curve; note: 0% is about no effect; nearly all actives have a fitted effect of over 55% in size
AMA1 RON2 block: inhibitors of Plasmodium falciparum AMA1-RON2 interaction | Potency, µM (series often up to 58.2 µM), inactives show at the highest dose activity change, negative = inhibition, usual class: inhibitors | AID 720542 | actives 0.2% (n = 360,000) | AlphaScreen AMA1-biotinylated RON2 peptide binding;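 note: 0% = vehicle wells and -100% = peptide control; nearly all actives have a fitted effect of over 45% in size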
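AMA1 (3D7) with his tag at 25 nM final met compounds first, then biotinylated RON2 peptide at 25 nM; detection used donor plus acceptor beads, 10 µg/mL apiece, read by AlphaScreen after 30 min at room temperature.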
Pf growth 96h: inhibits malaria parasite growth, 96 h; P. falciparum luciferase reporter growth, 96 h; AID 504834; actives 6.9% (n = 320,000); Potency, µM (titrated, usually from 28.7 µM), for the others: top-dose activity change, negative = inhibition, hits mostly inhibitors; note: % is set by controls: 0 for no effect and ±100 for the full control effect
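P. falciparum expressing integrated firefly luciferase, in erythrocytes at 2% hematocrit, 0.05% parasitemia, incubated with compounds 96 h at 37 C, 5% CO2. Growth inhibition read as loss of luminescence; two-generation exposure targets delayed-death apicoplast inhibitors.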
* marks the source's active call; other numbers are inactive results; ? = inconclusive; / = no result given; [ ] = dose if it differs, or a comment. Unless noted, calls come from the whole dose curve; as a rule, active = well fitted curve in the direction sought with a large enough effect; inconclusive = small, poorly fitted or top-dose-only effect, or another doubt; inactive = no such curve, though single readings can be large; an effect the other way counts as inactive or inconclusive. Potency is the fitted concentration of half-maximal effect.

SMILES	Pf growth 48h	HCV inh	NS1 function inh	SARS PLP yeast	AMA1 RON2 block	Pf growth 96h
O=C(COC(=O)C1CC2C=CC1C2)NCc1ccco1 (centres undefined)	-10%	8%	-10%	-4%	0%	-10%
Cc1cc(-c2csc(NC(=O)c3cccc(S(=O)(=O)N(C)C)c3)n2)c(C)n1-c1ccccc1	8.3µM*	?	18%	1%	10%	12µM*
CN(C)c1ccc(/C=C2/C(=O)NC(=O)N(CCc3ccc(F)cc3)C2=O)cc1	17%	9%	-16%	-9%	-8%	?
O=C(c1ccc(CS(=O)Cc2ccccc2Cl)o1)N1CCN(c2ccccn2)CC1 (centres undefined)	-28%	-19%	-4%	-2%	13%	-11%
COc1ccc(C(=O)CN2CCCCC2)cc1	37%	9%	/	0%	11%	17%
CCNC(=O)C1(C)CCCN1Cc1ccccc1Cl (centres undefined)	/	/	/	/	-3%	/
O=C(Nc1cccnc1)C12CC3CC(CC(C3)C1)C2	-25%	21%	0%	0%	13%	23%
O=[N+]([O-])c1ccc(COc2ccccc2CN2CCCCC2)cc1	/	?	/	/	13%	/
COc1cc([N+](=O)[O-])c2ncccc2c1[N+](=O)[O-]	/	/	/	/	5%	/
Cc1cccc(N2CCN(C(=O)CSCc3c(C)noc3C)CC2)c1C	2%	4µM*	-110%	-10%	12%	62%
CN1CCN(CCCC(=O)c2ccc(F)cc2)CC1	26%	5%	-3%	0%	-6%	?
COc1ccc([C@]23Cc4ccccc4C(O2)c2c(cc(-c4ccccc4)oc2=O)O3)cc1	?	/	-27%	0%[6.58 µM]	/	?
CCc1ccc(C(=O)Nc2ccc(OC)c(S(=O)(=O)N3CCCCC3)c2)cc1	?	4.5µM*	/	0%	0%	?
COc1cc(CCCN2C(N)=NC[C@@H]2c2ccccc2)cc(OC)c1OC	12µM*	-11%	5%	0%	5%	?
Cc1ccc(NC(=O)CCC(=O)N2CCC(C)CC2)c([N+](=O)[O-])c1	9%	10%	-15%	?	9%	-5%
COc1ccc(C(=O)CSc2nc3[nH]ncc3c(=O)[nH]2)cc1	26%	17%	/	-1%	13%	11%
O=C1C(Cl)=C(NC2CCCCC2)C(=O)N1c1ccc(Cl)cc1	?	8%	0%	-4%	36%	9.3µM*
OCCCC1CCCN(Cc2cn[nH]c2-c2ccc(F)cc2F)C1 (centres undefined)	12%	5%	3%	0%	3%	7.4µM*
O=C(Nc1cccc(-c2cccc(F)c2)c1)C1CCN(C2CCOCC2)CC1	?	13µM*	9%	-3%	-2%	7.4µM*
COc1ccc(C2CC(=O)C3=C(C2)NC(C)=C(C(=O)Nc2ccccc2C)C3c2coc3ccc(C)cc3c2=O)cc1OC (centres undefined)	2.3µM*	?	-8%	-20%	-2%	?
CCOC(=O)[C@]1(CC(=O)O)CCCC1=O	/	/	1%	/	/	/
Cc1cc(C(=O)NCC(c2ccco2)N(C)C)no1 (centres undefined)	10%	5%	23%	-2%	21%	9.3µM*
Clc1ccc(-n2cc(-c3ccc(Br)cc3)[n+]3c2CCCCC3)cc1	?	-3%	-3%	-1%	-9%	?
COc1ccccc1CNC(=O)CS(=O)Cc1nc(-c2ccccc2C)oc1C (centres undefined)	/	1%	5%	-1%	1%	5.2µM*
CCN1CCN(CCNC(=O)C2CCCN(Cc3nc(-c4cccc(Cl)c4)oc3C)C2)CC1 (centres undefined)	/	10µM*	-7%	-4%	-5%	-23%
SMILES	Pf growth 48h	HCV inh	NS1 function inh	SARS PLP yeast	AMA1 RON2 block	Pf growth 96h
NC(=O)[C@@H]1CC2(CC(c3cccc(NC(=O)CC(c4ccccc4)c4ccccc4)c3)=NO2)CN1C(=O)COc1ccc(Cl)cc1 (some centres undefined)	?	?	?	1%	-5%	12µM*
Cc1cc(C(=O)NCc2cccnc2)no1	18%	/	3%	-3%	0%	/
C=CCn1c(SCC(N)=O)nnc1-c1cccc(Br)c1	10%	10%	-1%	2%	-5%	14%
O=C(Nc1ccc(Cl)cc1)c1cc(S(=O)(=O)Nc2ccccn2)ccc1Cl	0%	2%	3%	2%	34%	31%
O=C(O)C1Nc2c(O)cc(Cl)c([N+](=O)[O-])c2C2C=CCC12 (centres undefined)	38%	-2%	/	?	2.2µM*	?
CN(C(=O)c1cccc(NC(=O)Cc2ccc([N+](=O)[O-])cc2)c1)C1CCCCC1	/	3.2µM*	/	-1%	-3%	/
Cc1ccc2nc3sc(C(=O)Nc4ccc(F)cc4)cc3cc2c1	?	/	/	2%	/	?
CCOC(=S)SCC(=O)Nc1nc(-c2ccccc2)cs1	?	-10%	-5%	-11%	-18%	?
Oc1c(N=Nc2ccc(F)cc2)ccc2ccccc12	122%	0%	14%	3%	1.8µM*	11%
COC(=O)c1cc(OC)nc2ccc(Br)cc12	?	11µM*	-2%	-1%	43%	?
CNCCCC1c2ccccc2C=Cc2ccccc21	?	?	8%	2%	4%	12µM*
CC1CCCCC1NCC(=O)Nc1ccccc1-c1ccccc1 (centres undefined)	?	-7%	5%	18%	?	15µM*
O=C(Nc1cccc(Oc2ccc(C(=O)O)c(C(=O)O)c2)c1)c1ccc(-c2ccccc2)cc1	1.7µM*	10%	13%	-1%	-3%	56%
O=C(Nc1ccccn1)C1CCCN1S(=O)(=O)c1ccc(Cl)cc1 (centres undefined)	-14%	8%	-3%	-1%	-3%	?
O=C(NC1CCSc2ccccc21)c1cccc([N+](=O)[O-])c1 (centres undefined)	1.5µM*	2%	3%	6%	0%	2.3µM*
C=CCNC(=S)Nc1sc2c(c1C(=O)OCC)CCN(C(=O)OCC)C2	13µM*	6%	10%	/	37%	?
O=[N+]([O-])c1ccc(O)c(/C=N/NC(=S)Nc2ccc(Cl)cc2Cl)c1	2.1µM*	19%	-4%	9%	21%	0.83µM*
COc1ccc(S(=O)(=O)NNC(=O)Cc2csc(C)n2)cc1[N+](=O)[O-]	7%	-4%	/	-2%	-6%	1%
CC1CC(C)CN(C(=O)/C(=C\c2ccccc2)c2ccccc2)C1 (centres undefined)	1.9µM*	25%	-35%	-8%	-8%	93%

High-throughput results deposited in PubChem BioAssay by National Center for Advancing Translational Sciences (NCATS).
